Reference: PubChem BioAssay (NCI)
About 83,000 compounds went through this panel and 20% of them were active in at least one assay; those are over-represented in the sample as a whole.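 In brief: 96-well plates, 48 h treatment, single concentration, percent growth endpoint.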 Values without a mark were called inactive. The source made the active and inactive calls. Rule for the calls: active = growth percent below 10; inactive = the rest.

Columns and labels:
Test in all cases: NCI-60 one-dose screen, 48 h (100 = growth as untreated, 0 = no growth, -100 = all killed)
Settings in all cases: 10 µM
SK-MEL-2 melanoma = system: SK-MEL-2 melanoma
EKVX NSCLC = system: EKVX NSCLC
SN12C renal = system: SN12C renal
UO-31 renal = system: UO-31 renal
TK-10 renal = system: TK-10 renal
ACHN renal = system: ACHN renal
CAKI-1 renal = system: CAKI-1 renal
A498 renal = system: A498 renal
CCRF-CEM leukemia = system: CCRF-CEM leukemia
MOLT-4 leukemia = system: MOLT-4 leukemia

Row | Structure (SMILES) | growth (SK-MEL-2 melanoma) | growth (EKVX NSCLC) | growth (SN12C renal) | growth (UO-31 renal) | growth (TK-10 renal) | growth (ACHN renal) | growth (CAKI-1 renal) | growth (A498 renal) | growth (CCRF-CEM leukemia) | growth (MOLT-4 leukemia)
1 | O=C(/C=C/Nc1ccc(F)cc1F)c1ccc2c(c1)Nc1ccccc1S2 | 86.5% | 74.2% | 82% | 80.3% | 100% | 78.6% | 83.9% | 108% | 73.8% | 66.7%
2 | COc1ccc(-c2nc(-c3ccccc3)c(-c3ccccc3)n2-c2ccc(S(=O)(=O)Nc3ncccn3)cc2)cc1OC | 108% | 63.6% | 76.3% | 51.7% | 91.8% | 82.6% | 76.5% | 55% | 69% | 70.5%
3 | O=C(Nc1ccc(F)c(Cl)c1)c1cc(-c2ccc(F)cc2F)ccc1O | -69.2% (active) | -5.82% (active) | -17.3% (active) | -5.93% (active) | 19.1% | -13.4% (active) | -18.2% (active) | -21% (active) | 0.694% (active) | -21.1% (active)
4 | CCOP(=O)(OCC)O[C@H]1CC[C@]2(C)[C@H]3CC[C@@H]4[C@@H]([C@](C)(O)CCC=C(C)C)CC[C@@]4(C)[C@]3(C)CC[C@H]2C1(C)C | 17.1% | 28.2% | -51.7% (active) | 24.8% | 36.6% | 28% | 25.2% | 52.5% | -21.2% (active) | -15.5% (active)
5 | CN1C(=O)N(C)C2SC(N/N=C/c3cccs3)=NC21 (stereo not given) | 9.78% (active) | 56.2% | 26.5% | 40.3% | 63.7% | 38.8% | 20.8% | 65.6% | 20.3% | 33.4%
6 | CC1(c2ccccc2)NC(=O)N(CC(=O)Nc2ccc(C(=O)/C=C/c3ccc(Cl)cc3)cc2)C1=O (stereo not given) | 34% | 30.3% | 19.4% | 22.7% | 67.9% | 13.4% | 21.4% | 76.7% | 7.4% (active) | -4.5% (active)
7 | O=C(Nc1nc2ccc([N+](=O)[O-])cc2s1)Nc1ccccc1I | -21.6% (active) | -8.48% (active) | 1.18% (active) | 0.855% (active) | 10.8% | -0.408% (active) | -19.5% (active) | -8.67% (active) | 3.88% (active) | 1.39% (active)
8 | C=C1CCC2C3(C)COC(c4ccccc4F)OC3CCC2(C)C1C/C=C1/C(=O)OCC1O (stereo not given) | -59.2% (active) | -51.6% (active) | -40.9% (active) | -96.5% (active) | -67.1% (active) | -99.4% (active) | -40.7% (active) | 101% | 15.1% | 9.47% (active)
9 | Cc1ccc(-c2ccc(SCC(=O)Nc3ccc(S(N)(=O)=O)cc3Br)nn2)cc1 | 80.6% | 62.5% | 39.5% | 70.6% | 84.7% | 11.7% | 56.9% | 87.2% | 93.4% | 89.9%
10 | O=C(Nc1cccc(C(F)(F)F)c1)c1cncc(C#Cc2cnc3ccc(N4CCOCC4)nn23)c1 | -26.3% (active) | -22.3% (active) | 4.67% (active) | -31.7% (active) | 27.3% | 3.28% (active) | 6.18% (active) | -87.8% (active) | 10.6% | 3.44% (active)
11 | O=C(Nc1cc(Cl)cc(Cl)c1)Nc1cc(Cl)cc(Cl)c1 | -48.4% (active) | -12% (active) | -34.3% (active) | -8.17% (active) | 0.158% (active) | -19.4% (active) | -32.4% (active) | -18.3% (active) | -33.5% (active) | -36.2% (active)
12 | Cc1ccc2nc(-c3ccc(-c4nnc(SCC(=O)Nc5ccc(Cl)cc5)o4)cc3)[nH]c2c1 | 95% | 58.7% | -3% (active) | 56.6% | 38.1% | 7.34% (active) | 21.7% | 73.9% | 58.8% | 35.6%
13 | Cn1cc(/C=N/Nc2ccnc3cc(Cl)ccc23)c2ccccc21 | -72.3% (active) | -85.1% (active) | -59.4% (active) | -90.1% (active) | -72.1% (active) | -92.7% (active) | -85.3% (active) | -80.2% (active) | -35.6% (active) | -32.1% (active)
14 | COc1nccnc1NS(=O)(=O)c1ccc(NC2=C(Cl)C(=O)c3nc(C)ccc3C2=O)cc1 | 113% | 88.2% | 99.1% | 74.5% | 132% | 109% | 88.7% | 94% | 97% | 94.8%
15 | N#Cc1c(-c2ccc(F)cc2)nc(SCc2ccc(F)cc2)nc1N1CCOCC1 | 78.7% | 60.1% | 72.9% | 86% | 77.6% | 46.7% | 30.7% | 71.9% | 87.1% | 91.6%
16 | CCCCSc1nc(Nc2ccc(/C(C)=N/NC(N)=S)cc2)c(C#N)c(-c2ccccc2)n1 | 90.4% | 62.5% | 19.8% | 11.8% | 48.8% | 14.3% | 33.5% | 42.1% | 49.2% | 47.3%
17 | Cc1ccc(C(=O)NNC(=O)CSc2nc3ccccc3c(=O)[nH]2)cc1 | 107% | 97.2% | 94.1% | 75.2% | 107% | 107% | 95.7% | 94.6% | 98.8% | 96.4%
18 | COc1cc(C2CC(c3ccccc3)=Nc3c(N)nc(N)nc3N2)ccc1Oc1nc(Nc2ccc(F)cc2)nc(N(C)C)n1 (stereo not given) | 54.5% | 50.2% | 64.6% | 46.6% | 82.6% | 38.5% | 39.3% | 94.4% | 25.4% | 1.45% (active)
19 | COc1ccc(/C=C/C(=O)c2ccc(S(=O)(=O)NCCNc3nc(Nc4ccc(F)cc4)nc(N(C)C)n3)cc2)cc1 | 74.7% | 34.1% | 14.5% | 14% | 70.3% | 16.2% | 27.4% | 47.9% | 16% | 9.26% (active)
20 | O=C1Nc2ccc(Cl)cc2/C1=C/c1ccc(OCc2ccccn2)cc1 | 111% | 65.7% | 44.5% | 59.6% | 90.1% | 57% | 61.6% | 45.1% | 83.2% | 46.8%
21 | CCCn1c(=O)c2[nH]c(-c3ccc(OCc4nc5ccc(C(F)(F)F)cc5[nH]4)cc3)nc2n(CCC)c1=O | 66.8% | 53.2% | 53.5% | 52.1% | 96.2% | 64.7% | 43.6% | 51.1% | 35.3% | 11.5%
22 | C=C1CCC2C3(C)COC(c4c(F)cccc4F)OC3CCC2(C)C1C/C=C1/C(=O)OCC1O (stereo not given) | -44.7% (active) | 3.87% (active) | -24.1% (active) | -91.6% (active) | -23.2% (active) | -97.8% (active) | 2.15% (active) | 141% | 13.9% | 11.4%
23 | O=C(NO)c1ccc(Cn2ccc3c(Nc4ccccc4)ncnc32)cc1 | 8.71% (active) | 23.6% | 17.6% | 9.48% (active) | 2.65% (active) | 1.86% (active) | 10.7% | -14.2% (active) | 18.2% | 7.84% (active)
24 | O=C(CNc1nc(-c2ccccc2)cs1)Nc1ccccc1 | -68.8% (active) | -93.3% (active) | -47.3% (active) | 17.9% | -79.4% (active) | -27.4% (active) | 5.53% (active) | -4.95% (active) | 14.9% | -3.86% (active)
25 | COc1ccc(Nc2nc(N)n(Cc3cccc(Br)c3)n2)cc1 | -35.7% (active) | 6.36% (active) | 14.7% | 0.264% (active) | 24.9% | 1.18% (active) | 8.17% (active) | -19.5% (active) | 10.2% | 9.01% (active)
26 | O=c1[nH]c2ccccc2cc1CSc1ccc(Nc2nccc(-c3ccc4ccccc4c3)n2)cc1 | 96.5% | 68.1% | 54.1% | 93.7% | 78.8% | 79.5% | 72.6% | 82% | 79.9% | 75.1%
